Our source for the growth values is PubChem BioAssay (NCI).

Structures are written as SMILES. Compounds without any hit were thinned out: in the full panel of roughly 83,000, 20% have a hit.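 How to read the values: 0–100, growth inhibition (40 = 60% inhibited); 0, no net growth; -100 to 0, cell death (-40 = 40% of starting cells died; -100 = all dead).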 A number with no mark means an inactive call. Activity calls are given as the source filed them. How the source made its calls: active means growth percent below 10; inactive means the rest.

Test systems include HCT-15 colon; HT29 colon; SNB-75 CNS; SNB-19 CNS; U251 CNS; PC-3 prostate; SK-MEL-5 melanoma; UACC-62 melanoma; LOX IMVI melanoma; SK-MEL-28 melanoma; SK-MEL-2 melanoma; EKVX NSCLC; SN12C renal; UO-31 renal; TK-10 renal; ACHN renal; CAKI-1 renal; CCRF-CEM leukemia; MOLT-4 leukemia; A498 renal.
Common to all, as to experiment: NCI-60 one-dose screen, 48 h (100 = growth as untreated, 0 = no growth, -100 = all killed)
Conditions in all cases: 10 µM unless noted

As for `C#CCOc1ccc2ncnc(Nc3cccc(NC(=O)CCl)c3)c2c1`, the growth was 50.6% in the assay on HCT-15 colon; 33.5% in the assay on HT29 colon; 68.9% in the assay on SNB-75 CNS; 71.8% with SNB-19 CNS; 62.2% in the assay with U251 CNS; 70% with PC-3 prostate. In addition, the growth in the assay on SK-MEL-5 melanoma is 68.3%; in the assay on UACC-62 melanoma, 60.6%; in the assay on LOX IMVI melanoma, -68.1% (active); with SK-MEL-28 melanoma, 90.6%; in the assay on SK-MEL-2 melanoma it was 69.7%; with EKVX NSCLC, 92.9%. The growth with SN12C renal was 69.4%; in the assay on UO-31 renal it was 59.5%; with TK-10 renal, 73.4%; in the assay on ACHN renal, 65.8%; in the assay on CAKI-1 renal, 81.2%; in the assay with CCRF-CEM leukemia, 16.1%. For the same compound, the growth with MOLT-4 leukemia was 18.1%.
For the compound `COc1ccc(/C=C/C(=O)c2ccc(Nc3nc(Nc4ccc(F)cc4)nc(Nc4ccc(Cl)cc4)n3)cc2)cc1`, the growth in the assay on HCT-15 colon was 100%; with HT29 colon it was 94.1%; in the assay on SNB-75 CNS it was 95.6%; with SNB-19 CNS, 115%; with U251 CNS, 111%; with PC-3 prostate it was 81.4%. Further, the growth was 83.6% with SK-MEL-5 melanoma; 105% in the assay with UACC-62 melanoma; 102% in the assay with LOX IMVI melanoma; 110% in the assay with SK-MEL-28 melanoma; 55.1% in the assay with SK-MEL-2 melanoma; 86.2% with EKVX NSCLC. Moreover, the growth is 75.6% in the assay with UO-31 renal; 137% in the assay on TK-10 renal; 106% with ACHN renal; 86.5% with CAKI-1 renal; 118% in the assay with A498 renal; 8.9% (active) with CCRF-CEM leukemia. Also, in the assay on MOLT-4 leukemia, the growth is 22.3%.
Take `C=CCCC(=O)N1C=CC(=O)[C@H](O)[C@@H]1/C=C/c1ccccc1`: the growth in the assay on HCT-15 colon was 36.5% [100 µM]; in the assay on HT29 colon, 39.4% [100 µM]; with SNB-75 CNS, 85% [100 µM]; with SNB-19 CNS, 44.5% [100 µM]; in the assay with U251 CNS, 33% [100 µM]; in the assay on PC-3 prostate, 51.2% [100 µM]. Further, the growth was 0.433% [100 µM] (active) in the assay with SK-MEL-5 melanoma; 27.8% [100 µM] with UACC-62 melanoma; 27.9% [100 µM] in the assay with LOX IMVI melanoma; 53.7% [100 µM] in the assay with SK-MEL-28 melanoma; 77.7% [100 µM] with SK-MEL-2 melanoma; 37.4% [100 µM] in the assay with EKVX NSCLC. The growth is 29% [100 µM] with UO-31 renal; 54.9% [100 µM] in the assay with TK-10 renal; 28.1% [100 µM] in the assay with ACHN renal; 15.7% [100 µM] in the assay on CAKI-1 renal; 83.4% [100 µM] in the assay with A498 renal; 27.7% [100 µM] in the assay on CCRF-CEM leukemia. Further, the growth in the assay with MOLT-4 leukemia is 36.5% [100 µM].
For `C=C1C(=O)O[C@H]2[C@H]1CC/C(CNC(=O)c1cc3ccccc3[nH]1)=C\CC[C@@]1(C)O[C@@H]21`, the growth in the assay with HCT-15 colon was -78.9% (active); in the assay with HT29 colon it was -59.7% (active); in the assay on SNB-75 CNS it was 48.4%; in the assay with SNB-19 CNS, 22.4%; in the assay on U251 CNS it was -16.8% (active); with PC-3 prostate it was -48.5% (active). Further, the growth in the assay with SK-MEL-5 melanoma was -87.6% (active); in the assay on UACC-62 melanoma it was -74.9% (active); in the assay on LOX IMVI melanoma, -78.8% (active); in the assay with SK-MEL-28 melanoma it was -57.6% (active); in the assay with SK-MEL-2 melanoma it was -60.8% (active); in the assay on EKVX NSCLC, 14%. Further, the growth was -43.3% (active) in the assay with SN12C renal; -73.5% (active) in the assay with UO-31 renal; -89.9% (active) with TK-10 renal; -77.6% (active) in the assay with ACHN renal; -60.4% (active) in the assay with CAKI-1 renal; -35.7% (active) in the assay on CCRF-CEM leukemia. Moreover, the growth with MOLT-4 leukemia was -35.5% (active).
In the case of `COc1ccc2nc(SCC(=O)Nc3ccccc3C)[nH]c2c1`, the growth in the assay with HCT-15 colon is 99.8%; in the assay with HT29 colon it was 109%; with SNB-75 CNS, 82.5%; in the assay on SNB-19 CNS, 95%; with U251 CNS, 93.5%; in the assay with PC-3 prostate, 84.5%. Moreover, the growth is 95.7% in the assay on SK-MEL-5 melanoma; 84.5% in the assay with UACC-62 melanoma; 95.6% with LOX IMVI melanoma; 95.8% in the assay on SK-MEL-28 melanoma; 101% in the assay with SK-MEL-2 melanoma; 88.4% in the assay on EKVX NSCLC. Further, the growth was 95.2% with SN12C renal; 74.3% with UO-31 renal; 105% in the assay on TK-10 renal; 94.4% with ACHN renal; 88% with CAKI-1 renal; 87.5% in the assay on CCRF-CEM leukemia. The growth in the assay on MOLT-4 leukemia is 88.8%.
As for `CCn1cc(CNc2ccc(C(=O)Nc3cc4cc(OC)c(OC)cc4c(C)n3)cc2)c(C)n1`, the growth in the assay on HCT-15 colon was 23.1%; with HT29 colon, 54.1%; with SNB-75 CNS, 77.1%; in the assay on SNB-19 CNS, 90%; in the assay with U251 CNS, 71%; in the assay with PC-3 prostate, 18.6%. In addition, the growth with SK-MEL-5 melanoma was 1.46% (active); with UACC-62 melanoma, 6.57% (active); in the assay with LOX IMVI melanoma, 23.9%; with SK-MEL-28 melanoma, 50.4%; with SK-MEL-2 melanoma, 11.5%; with EKVX NSCLC it was 59.7%. Moreover, the growth in the assay on SN12C renal was 67%; with UO-31 renal it was 22.4%; with TK-10 renal it was 49%; in the assay with ACHN renal, 36.1%; in the assay with CAKI-1 renal, 30.1%; in the assay on CCRF-CEM leukemia, 11.8%. In addition, in the assay with MOLT-4 leukemia, the growth was 9.9% (active).
As for `Cc1ccc(C)c(-n2c(-c3ccc(Br)cc3)csc2=NC(=O)c2ccccc2F)c1`, the growth in the assay on HCT-15 colon was 57.9%; with HT29 colon, 55.5%; in the assay with SNB-75 CNS it was 84.6%; in the assay on SNB-19 CNS, 93.7%; in the assay with U251 CNS, 46.4%; in the assay on PC-3 prostate it was 22.7%. Further, the growth was 46.9% in the assay on SK-MEL-5 melanoma; 60.7% in the assay on UACC-62 melanoma; 76.9% with LOX IMVI melanoma; 96.6% in the assay with SK-MEL-28 melanoma; 101% with SK-MEL-2 melanoma; 76.1% with EKVX NSCLC. Moreover, the growth in the assay on UO-31 renal is 108%; with TK-10 renal it was 116%; in the assay with ACHN renal, 52.9%; in the assay on CAKI-1 renal it was 76.1%; in the assay with A498 renal, 80.7%; with CCRF-CEM leukemia it was 43.4%. For the same compound, the growth with MOLT-4 leukemia was 30.5%.
In the case of `C=C1C(=O)O[C@H]2[C@H]1CC/C(COC(=O)NCc1ccc(Cn3c(=O)sn(-c4ccc(OC)cc4)c3=O)cc1)=C\CC[C@@]1(C)O[C@@H]21`, the growth with HCT-15 colon was 4.27% (active); with HT29 colon, -15.5% (active); with SNB-75 CNS it was 96%; in the assay on SNB-19 CNS, 94.8%; in the assay on U251 CNS, 77.7%; in the assay on PC-3 prostate, 70.3%. In addition, the growth with SK-MEL-5 melanoma is 97.9%; in the assay with UACC-62 melanoma, 60.7%; in the assay on LOX IMVI melanoma, 25%; in the assay on SK-MEL-28 melanoma, 71%; with SK-MEL-2 melanoma, 68.1%; in the assay on EKVX NSCLC, 97.1%. Moreover, the growth is -14.6% (active) in the assay with UO-31 renal; 1.08% (active) in the assay on TK-10 renal; -8.56% (active) in the assay with ACHN renal; 55.9% in the assay with CAKI-1 renal; 89.2% in the assay on A498 renal; -34.7% (active) in the assay on CCRF-CEM leukemia. Besides, the growth in the assay on MOLT-4 leukemia is -12.2% (active).
